Screening results: PubChem BioAssay, National Center for Advancing Translational Sciences (NCATS)
Only some compounds are listed: those with a hit (about 19% of all), similar ones and a draw of the others.
Giardia kill: Small Molecules that selectively kill Giardia lamblia: qHTS. Giardia lamblia trophozoite viability. activity change, % at 7.66 µM, hits read low. hit rate 0.15% among 340,000. AID 540267, 2011; in the data active means activity change below about -80%; inconclusive means between about -30% and that limit;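 further: parasites exposed to compound for two days anaerobically before the ATP read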
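Trophozoites 100 cells/well + cpd; 48 hrs, 37 deg C, anaerobic. ATPLite 1-Step added, 15-30 min RT, luminescence read (ATP-based viability).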
DT40 TDP1 no CPT: qHTS for Inhibitors of human tyrosyl-DNA phosphodiesterase 1 (TDP1): qHTS in cells in absence of CPT; DT40 Tdp1-/- hTDP1 cells, no CPT, ATP luminescence, 48 h; Potency, µM (highest dose often 46.2 µM), inactives show at the top dose activity change, negative = growth inhibition, actives largely listed as inhibitors; hit rate 15% among 420,000; further: potency means the concentration at half of the fitted maximal effect; nearly all actives have a fitted effect of over 55% in size
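Readout: luminescence from CellTiter-Glo after 30 min in the dark at RT. Cells: DT40 Tdp1-/- with stable hTDP1, 400/well. Exposure: compounds alone, ≥48 hr, 37 °C.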
DT40 TDP1 CPT: qHTS for Inhibitors of human tyrosyl-DNA phosphodiesterase 1 (TDP1): qHTS in cells in presence of CPT | chicken DT40 Tdp1-/-;hTDP1 cells + 20 nM CPT, ATP luminescence, 48 h | Potency, µM (highest dose often 46.2 µM), inactives show top-dose activity change, negative = growth inhibition, hits mostly inhibitors | hit rate 12% among 420,000 | AID 686979, 2013; further: potency means the concentration at half of the fitted maximal effect; nearly all actives have a fitted effect of over 55% in size
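Chicken DT40 Tdp1-/- cells stably complemented with human TDP1 were seeded at 400 cells/well in medium containing 20 nM camptothecin, exposed to pin-transferred compounds, and grown at 37 °C for at least 48 hr. Viability was read as ATP luminescence.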
TDP1 block: qHTS Assay for Inhibitors of Tyrosyl-DNA Phosphodiesterase (TDP1); hit rate 0.28% among 350,000; Potency, µM (titrated, usually from 130 µM), without a hit: top-dose activity change, negative = inhibition, hits mostly inhibitors; AID 485290, 2010; recombinant TDP1, AlphaScreen DNA substrate cleavage; further: potency means the concentration at half of the fitted maximal effect; nearly all actives have a fitted effect of over 40% in size
Target sequence (Q9NUW8 whole entry, looked up): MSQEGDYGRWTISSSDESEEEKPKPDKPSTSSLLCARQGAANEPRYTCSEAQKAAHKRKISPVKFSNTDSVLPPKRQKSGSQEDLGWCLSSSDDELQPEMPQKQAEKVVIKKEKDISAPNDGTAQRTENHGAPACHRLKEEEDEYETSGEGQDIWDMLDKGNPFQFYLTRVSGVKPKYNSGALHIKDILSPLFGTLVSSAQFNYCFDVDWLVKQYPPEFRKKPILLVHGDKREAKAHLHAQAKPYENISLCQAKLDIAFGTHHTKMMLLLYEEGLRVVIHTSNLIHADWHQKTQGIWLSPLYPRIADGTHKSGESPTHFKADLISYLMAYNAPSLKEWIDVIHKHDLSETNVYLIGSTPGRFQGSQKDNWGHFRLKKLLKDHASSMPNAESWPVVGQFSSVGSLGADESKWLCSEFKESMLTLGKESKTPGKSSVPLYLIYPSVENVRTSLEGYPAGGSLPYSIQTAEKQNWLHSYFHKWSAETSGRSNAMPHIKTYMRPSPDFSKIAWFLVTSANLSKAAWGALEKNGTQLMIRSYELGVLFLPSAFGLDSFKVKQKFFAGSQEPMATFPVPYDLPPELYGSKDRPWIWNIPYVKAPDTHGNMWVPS
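Compounds were preincubated with Tdp1 (1 nM final) for 15 min at room temperature before substrate (15 nM final) started a 5 min reaction; beads (10 ug/ml final) were then added for 10 min before AlphaScreen detection.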
ELG1 DNA repair: qHTS screen for small molecules that inhibit ELG1-dependent DNA repair in human embryonic kidney (HEK293T) cells expressing luciferase-tagged ELG1. HEK293T ELG1-luciferase reporter, luminescence, 16 h; DNA damage induced by 5-fluorouridine. Potency, µM (highest dose often 46.1 µM), inactives show at the top dose activity change, negative = inhibition, actives largely listed as inhibitors. hit rate 2.3% among 330,000; further: potency means the concentration at half of the fitted maximal effect; nearly all actives have a fitted effect of over 55% in size
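Luminescence from the luciferase reporter, measured 30 min after ONE-Glo reagent at room temperature, was the read-out. Beforehand, 2,000 cells per well were exposed for 16 hr at 37 °C to 5-fluorouridine together with compound or vehicle.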
IL-1B inflam inh: qHTS for Inhibitors of Inflammasome Signaling: IL-1-beta AlphaLISA Primary Screen | THP-1 LPS/ATP IL-1B secretion, AlphaLISA, 16 h; active compounds read low | hit rate 4.7% among 360,000 | activity change, % at 57.5 µM; in the data active means activity change below about -50%; inconclusive means mostly about -30% to -49%
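Secreted IL-1B measured by AlphaLISA bead assay after 16 h compound exposure of THP-1 cells; compounds (final up to 57.5 uM) added 1 h before LPS (250 ng/mL) and ATP (1.25 mM) stimulation; lower signal means less secretion.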
* = called active by the depositor; ? = inconclusive; · = not tested or not shown; [ ] = remark or other dose. Unless noted, the call rests on the fitted dose curve; in most records, active means well fitted curve in the direction sought with a large enough effect; inconclusive means small, poorly fitted or top-dose-only effect, or another doubt; inactive means no such curve, though single readings can be large; an effect the other way counts as inactive or inconclusive. On the % scale 0 is the no-effect control and ±100 the full control effect.

SMILES	Giardia kill	DT40 TDP1 no CPT	DT40 TDP1 CPT	TDP1 block	ELG1 DNA repair	IL-1B inflam inh
COc1ccccc1-n1cc(-c2ccc(Br)cc2)[nH]c1=S	-2.0	13µM*	16.4µM*	·	1.0%	4.1
COc1ccc(OCC(=O)Nc2cccc(C(=O)Nc3ccccc3C(=O)O)c2)cc1	20.8	?	?	-2.7%	1.7%	0.0
CC1CCCC(C)N1C(=O)COC(=O)c1cc(=O)[nH]c2ccccc12 (centres undefined)	-16.7	-14.8%	30.5%	-0.3%	6.5%	15.0
CCCCC(OC(=O)c1ccco1)C(=O)NCc1ccc(C)cc1 (centres undefined)	3.1	-13.6%	4.2%	0.2%	-2.4%	-2.4
Cc1cccc(OCC(=O)Nc2cc(S(=O)(=O)N3CCOCC3)ccc2N2CCCC2)c1C	3.6	16.4µM*	?	·	?	-81.3*
CC(C)c1ccc(OCC(=O)NC2CC(C)(C)NC(C)(C)C2)c(Br)c1	-11.5	?	?	4.3%	-2.0%	-62.1*
O=c1c2ccccc2c2ccccc2c(=O)n1Cc1ccco1	-5.8	-11.4%	-28.4%	4.2%	2.3%	-4.5
CC1(C)CC(=O)C2=C(C1)OC(N)=C(C#N)[C@@H]2c1ccccc1[N+](=O)[O-]	-11.2	?	?	70.8µM*	5.6%	-12.8
COc1ccc(CCNc2oc(-c3ccc(C)cc3)nc2C#N)cc1OC	4.5	?	?	9.8%	-16.2%	70.4
CCOCCCNC(=O)C(c1ccc(OC)cc1)N(Cc1cccs1)C(=O)c1ccccn1 (centres undefined)	-19.0	?	-1.1%	-2.6%	-2.0%	12.3
O=C(NCc1ccco1)/C(=C/c1ccc(F)cc1)NC(=O)c1ccccc1	-19.6	2.6%	0.6%	8.4%	-0.7%	-1.8
CCOCCCNc1nc2cc(OC)c(OC)cc2c2nc(-c3ccccc3)nn12	·	6.51µM*	10.3µM*	-2.0%	·	·
CCOC(=O)c1c(NC(=O)CSc2nc3ccc(OC)cc3[nH]2)sc2c1CC(C)(C)NC2(C)C	-7.1	?	?	1.0%	?	-93.8*
C=CCn1c(O)c(N=NC(=O)OCC)c2ccccc21	-14.2	?	?	0.0%	7.3%	12.8
COc1ccc(NC(=O)CCS(=O)(=O)c2nc(-c3ccc4c(c3)OCO4)cc(C(F)(F)F)n2)cc1	·	7.31µM*	6.51µM*	8.8%	·	·
Cc1cc(-c2ccc(S(=O)(=O)Nc3cccc(C)c3C)s2)on1	·	2.59µM*	2.91µM*	5.3%	·	·
Cc1ccc(Cl)cc1N1CCN(C(=O)c2ccc(CS(=O)(=O)c3ccccc3C)o2)CC1	·	18.4µM*	?	3.5%	·	·
CCN(CC)c1c([N+](=O)[O-])ncn1C	-6.3	-0.2%	-6.5%	3.9%	5.1%	15.1
CN(C)c1ccc(C=c2c3ccccc3n3c2cc(-c2ccc(Cl)cc2)[n+]3C)cc1	32.2	4.61µM*	4.11µM*	·	·	-119.2*
CCOC(=O)C1=C(Nc2ccc(Cl)cc2)OCC1=O	9.4	-26.5%	12.3%	5.7%	-3.3%	-17.3
O=C(CCCSc1ccc(Cl)cc1)Nc1cc(S(=O)(=O)N2CCOCC2)ccc1O	-16.5	23.1µM*	18.4µM*	4.3%	-27.2%	27.6
Cc1cc(C(=O)CSc2nc3ccc(Cl)cc3[nH]2)c(C)n1CC1CCCO1 (centres undefined)	-0.1	5.8µM*	9.2µM*	10.1%	23.1µM*	-11.5
CCOC(=O)CNC(c1ccccc1)c1cc(Br)ccc1NC(=O)c1ccc(Cl)cc1 (centres undefined)	·	6.51µM*	10.3µM*	1.3%[12.3 µM]	·	·
COc1ccc(NC(=O)CCCS(=O)(=O)c2nc(-c3ccc(OC)c(OC)c3)cc(C(F)(F)F)n2)cc1OC	-7.9	1.64µM*	1.64µM*	5.9%	·	·
COc1ccc(NC(=O)c2nn(C)c3c2CS(=O)(=O)c2ccccc2-3)cc1Cl	·	-28.9%	?	-1.3%	·	·
SMILES	Giardia kill	DT40 TDP1 no CPT	DT40 TDP1 CPT	TDP1 block	ELG1 DNA repair	IL-1B inflam inh
CCOc1ccc(NC(=O)C(=O)NCCN2CCN(S(=O)(=O)c3ccc(C)cc3)CC2)cc1	2.0	9.2µM*	?	2.2%[0.0935 µM]	?	0.0
Cc1ccnc2ncccc12	·	-12.1%	-25.2%	·	·	·
Cc1c(CCOC(=O)C2C3CC4CC(C3)CC2C4)sc[n+]1CC(=O)c1ccc(Br)cc1 (centres undefined)	15.6	18.4µM*	?	-2.0%	6.2%	-85.0*
Nc1ccc2oc3ccc(N)cc3c(=O)c2c1	-1.7	-6.6%	4.4%	2.8%	?	-73.2*
CC1(C(=O)NS(=O)(=O)c2ccc(Cl)s2)CCN1C(=O)C1(c2ccc(Cl)cc2)CCC1 (centres undefined)	·	-22.5%	-4.1%	·	·	-16.5
COc1ccc(CCC(=O)Nc2nnc(C)s2)cc1	15.1	-20.0%	?	·	·	·
C/C=C(\C)C(=O)N[C@@H](C)CN1C2=NC[C@H](C(C)C)N2C[C@H]1Cc1ccc(OC)cc1	24.8	-12.7%	-6.1%	2.4%	20.9%	13.9
NS(=O)(=O)c1ccc(CCNC(=O)c2nc(SCc3ccccc3F)ncc2Cl)cc1	·	?	4.9%	2.3%	·	·
COc1cc(Cl)ccc1OCc1cc(C(=O)N2C[C@]3(C)C[C@H]2CC(C)(C)C3)no1	7.7	16.4µM*	?	-1.0%	?	-14.3
CC(NC(=O)C1c2ccccc2Oc2ccccc21)C1CCCO1 (centres undefined)	-8.3	1.5%	2.5%	0.0%	6.1%	-3.2
O=C(COc1ccccc1)NCC(=O)N/N=C/c1cc(Br)ccc1OCc1ccccc1	-7.3	16.4µM*	23.1µM*	0.0%	?	-52.6*
COC(=O)[C@H](CCSC)NC(=O)Cn1cc(C)c(=O)[nH]c1=O	-14.6	-6.8%	-4.8%	·	·	24.1
